Results on seven compounds are retold here after PubChem BioAssay (EPA / NIEHS).

For orientation: AC50 means the concentration giving half of the maximal activity seen.

“And” between values parts separate entries of the source, which are not always exact repeats. Equal entries are not always repeated. Results filed as inconclusive are left out. Some structures have more than one record in an assay (separate samples or runs), and their calls can disagree. The source made the active and inactive calls. The calls were made as follows, unless noted: active = hit-call score of the fitted dose curve at least 0.9, where 1 is the maximum; inactive = score below 0.9.

The target in test [1] is human Peroxisome Proliferator-activated Receptor alpha (PPARa), PPARA (gene 5465) (UniProt Q07869). Kind of test: ATG_PPARa_TRANS: Attagene TRANS-FACTORIAL HepG2 Assay for human Peroxisome Proliferator-activated Receptor alpha (PPARa) (AID 2283001; active = hit-call score of the fitted dose curve at least 0.9, where 1 is the maximum;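 as to AC50: potency for gain of reporter signal over DMSO so agonist or activator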). In a few lines:
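Exposure: 24 h, transiently transfected HepG2 cells. Endpoint: GAL4-UAS reporter mRNA, RT-PCR with capillary electrophoresis fluorescence. Baseline: DMSO; increases fitted.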

Test [2] deals with human Peroxisome Proliferator-activated Receptor delta (PPARd), PPARD (gene 5467) (UniProt Q03181). Description: ATG_PPARd_TRANS: Attagene TRANS-FACTORIAL HepG2 Assay for human Peroxisome Proliferator-activated Receptor delta (PPARd) (AID 2283002; active = hit-call score of the fitted dose curve at least 0.9, where 1 is the maximum). In a few lines: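 Measured quantity: GAL4-UAS reporter transcript induction in HepG2 after 24 h chemical dosing, with NR-Gal4 chimeras supplied by transient transfection. Detection by RT-PCR and capillary electrophoresis; upward fit against DMSO.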

Read-out in test [3]: Intercellular Adhesion Molecule 1 (ICAM1), ICAM1 (gene 3383)
Description: BSK_3C_ICAM1: BioMAP Diversity Plus: 3C Assay for Intercellular Adhesion Molecule 1 (ICAM1) Biomarker Activity (AID 2283003). The conditions noted are these: primary human endothelial cells (HUVEC); actives raise or lower the signal. In a few lines: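 Using DMSO as baseline, bidirectional curve fitting was applied to ICAM-1 ELISA signals from HUVEC in the 3C system, measured 24 h after compound addition.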

In test [4] the target is Retinoic acid receptor alpha (Homo sapiens) (UniProt P10276). Description: ATG_RARa_TRANS: Attagene TRANS-FACTORIAL HepG2 Assay for human Retinoic Acid Receptor alpha (RARa) (AID 2283005; active = hit-call score of the fitted dose curve at least 0.9, where 1 is the maximum). In outline:
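HepG2 cells transiently transfected with multiple reporter units expressing chimeric RARα-GAL4 fusion, with GAL4-UAS-driven reporters. After 24 h compound exposure, reporter mRNA induction quantified by RT-PCR and capillary electrophoresis with fluorescent labeling; gain-of-signal fitted relative to DMSO control.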

The nature of test [5]: BSK_3C_Proliferation: Cell Proliferation Assessment in the BioMAP Diversity Plus: 3C Assay (AID 2283006).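 As to AC50: potency may reflect either rise or fall in cell number versus DMSO.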 Particulars: primary human endothelial cells (HUVEC). In outline:
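Measured here: sulforhodamine B (0.1%) staining of TCA-fixed sub-confluent umbilical vein endothelial cultures 48 h post-dosing, absorbance 560 nm. DMSO served as negative control and baseline; both signal gain and loss were modelled.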

The target of test [6] is Peroxisome proliferator-activated receptor gamma (Homo sapiens) (UniProt P37231). Description: ATG_PPARg_TRANS: Attagene TRANS-FACTORIAL HepG2 Assay for human Peroxisome Proliferator-activated Receptor-gamma (PPARg) (AID 2283007; active = hit-call score of the fitted dose curve at least 0.9, where 1 is the maximum). In a few lines:
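A TRANS-format multiplexed reporter assay measures activity of an exogenous chimeric NR-Gal4 protein in HepG2 cells. After 24 h of chemical exposure, reporter transcripts are amplified, fluorescently labelled and sized by capillary electrophoresis, with gain of signal scored against DMSO.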

Test [7] concerns the target Nuclear receptor subfamily 1 group I member 2 (Homo sapiens) (UniProt O75469). Kind of test: ATG_PXR_TRANS: Attagene TRANS-FACTORIAL HepG2 Assay for human Pregnane X Receptor (PXR) (AID 2283008; active = hit-call score of the fitted dose curve at least 0.9, where 1 is the maximum). In a few lines:
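Transient HepG2 transfectants carrying multiplexed reporter transcription units; PXR activity read through a Gal4 chimera. 24 h exposure. RT-PCR/CE fluorescence; upward curve fit referenced to DMSO.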

In test [8] the target is human Retinoic Acid Receptor gamma (RARg), RARG (gene 5916) (UniProt P13631). Kind of test: ATG_RARg_TRANS: Attagene TRANS-FACTORIAL HepG2 Assay for human Retinoic Acid Receptor gamma (RARg) (AID 2283009; active = hit-call score of the fitted dose curve at least 0.9, where 1 is the maximum). In a few lines: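 Gain-of-signal relative to DMSO is reported from fluorescent capillary electrophoresis of RT-PCR reporter products. These came from HepG2 cells expressing transfected RARg-GAL4 chimeras with UAS reporters, harvested 24 h after dosing.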

Test [9] addresses Retinoic acid receptor RXR-alpha (Homo sapiens) (UniProt P19793). Kind of test: ATG_RXRa_TRANS: Attagene TRANS-FACTORIAL HepG2 Assay for human Retinoid X Receptor alpha (RXRa) (AID 2283012; active = hit-call score of the fitted dose curve at least 0.9, where 1 is the maximum). In outline:
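Chimeric NR-GAL4 trans-activation in HepG2, 24 h treatment; reporter transcripts quantified by fluorescence on capillary electrophoresis, analysed for upward change from DMSO.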

For test [10], the target named is human Retinoid X Receptor beta (RXRb), RXRB (gene 6257) (UniProt P28702). Kind of test: ATG_RXRb_TRANS: Attagene TRANS-FACTORIAL HepG2 Assay for human Retinoid X Receptor beta (RXRb) (AID 2283013; active = hit-call score of the fitted dose curve at least 0.9, where 1 is the maximum). In outline:
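After a 24 h incubation with test chemical, transfected HepG2 cells carrying NR-Gal4 fusions and GAL4-UAS reporter transcription units yield RNA whose reporter cDNA is FAM-labelled, HpaI-cut and sized by capillary electrophoresis; increases over DMSO are scored.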

Test [11] addresses human Thyroid Receptor alpha (THRa1), THRA (gene 7067) (UniProt P10827). Description: ATG_THRa1_TRANS: Attagene TRANS-FACTORIAL HepG2 Assay for human Thyroid Receptor alpha (THRa1) (AID 2283014; active = hit-call score of the fitted dose curve at least 0.9, where 1 is the maximum). In outline:
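HepG2 cells transiently transfected with multiplexed GAL4-UAS reporter units for exogenous chimeric THRa1-Gal4; reporter mRNA measured 24 h after dosing by RT-PCR, 6-FAM labelling, HpaI digestion and capillary electrophoresis. Gain-of-signal fitted versus DMSO baseline.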

Read-out in test [12]: E-selectin (Homo sapiens) (UniProt P16581)
Description: BSK_3C_Eselectin: BioMAP Diversity Plus: 3C Assay for Eselectin Biomarker Activity (AID 2283015).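 Also: cell surface E-selectin protein quantified by ELISA 24 h after dosing.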 Particulars: primary human endothelial cells (HUVEC); actives raise or lower the signal. In a few lines: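 Primary human umbilical vein endothelial cells (3C system) were dosed with chemical and cell-surface E-selectin measured by ELISA 24 h later. Bidirectional curve fitting used DMSO as negative control and baseline.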

Read-out in test [13]: Interleukin-1 alpha (IL1a), IL1A (gene 3552)
Kind of test: BSK_BE3C_IL1a: BioMAP Diversity Plus: BE3C Assay for Interleukin-1 alpha (IL1a) Biomarker Activity (AID 2283016). The conditions noted are these: primary human bronchial epithelial cells; actives raise or lower the signal. In a few lines: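 Measured in human lung primary bronchial epithelial cells: IL-1a by ELISA at 24 h after dosing, with bidirectional fitting against DMSO.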

Read-out in test [14]: Monocyte Chemoattractant Protein-1 (MCP1), CCL2 (gene 6347)
Kind of test: BSK_3C_MCP1: BioMAP Diversity Plus: 3C Assay for Monocyte Chemoattractant Protein-1 (MCP1) Biomarker Activity (AID 2283017). The conditions noted are these: primary human endothelial cells (HUVEC); actives raise or lower the signal. In a few lines:
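Primary human umbilical vein endothelial cells (3C system) were exposed to test chemical for 24 h, after which MCP-1 was quantified by ELISA. Activity was fitted bidirectionally against DMSO as negative control and baseline.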

Read-out in test [15]: Monocyte Chemoattractant Protein-1 (MCP1), CCL2 (gene 6347)
Description: BSK_4H_MCP1: BioMAP Diversity Plus: 4H Assay for Monocyte Chemoattractant Protein-1 (MCP1) Biomarker Activity (AID 2283018). The conditions noted are these: primary human endothelial cells (HUVEC); actives raise or lower the signal. In a few lines: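 Primary human umbilical vein endothelium is exposed to chemical for 24 h before MCP-1 is assayed by ELISA. Concentration-response fitted bidirectionally relative to DMSO.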

Read-out in test [16]: Human Leukocyte Antigen - DR isotype (HLADR), HLA-DRA (gene 3122)
Kind of test: BSK_3C_HLADR: BioMAP Diversity Plus: 3C Assay for Human Leukocyte Antigen - DR isotype (HLADR) Biomarker Activity (AID 2283019). The conditions noted are these: primary human endothelial cells (HUVEC); actives raise or lower the signal. In a few lines: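 Primary human umbilical vein endothelial cells (3C system) were dosed with compound and cell-surface HLA-DR was quantified by ELISA at 24 h. Activity was fitted bidirectionally against DMSO as negative control and baseline.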

Read-out in test [17]: Interleukin-8 (IL8), CXCL8 (gene 3576)
Description: BSK_3C_IL8: BioMAP Diversity Plus: 3C Assay for Interleukin-8 (IL8) Biomarker Activity (AID 2283020). Particulars: primary human endothelial cells (HUVEC); actives raise or lower the signal. In outline: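 Using DMSO-treated wells as the baseline, bidirectional curve fitting was applied to ELISA-measured IL-8 from human umbilical vein endothelial cultures sampled 24 h after compound addition.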

Read-out in test [18]: Monokine induced gamma interferon (MIG), CXCL9 (gene 4283)
Kind of test: BSK_3C_MIG: BioMAP Diversity Plus: 3C Assay for Monokine induced gamma interferon (MIG) Biomarker Activity (AID 2283021). The conditions noted are these: primary human endothelial cells (HUVEC); actives raise or lower the signal. In a few lines:
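ELISA-measured MIG in dosed HUVEC 3C cultures at 24 h, analysed by bidirectional fitting with DMSO defining baseline activity.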

In test [19] the target is human Retinoic Acid Receptor beta (RARb), RARB (gene 5915) (UniProt P10826). Description: ATG_RARb_TRANS: Attagene TRANS-FACTORIAL HepG2 Assay for human Retinoic Acid Receptor beta (AID 2283004; active = hit-call score of the fitted dose curve at least 0.9, where 1 is the maximum). In outline:
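HepG2 cells transiently transfected with multiplexed GAL4-UAS reporter units expressing chimeric NR–Gal4 fusions; 24 h compound exposure. Reporter mRNA quantified by RT-PCR, 6-FAM labelling, HpaI digestion and capillary electrophoresis; gain-of-signal fitted against DMSO baseline.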

Test [20] deals with human RAR-related Orphan Receptor gamma (RORg), RORC (gene 6097) (UniProt P51449). Kind of test: ATG_RORg_TRANS: Attagene TRANS-FACTORIAL HepG2 Assay for human RAR-related Orphan Receptor gamma (RORg) (AID 2283011; active = hit-call score of the fitted dose curve at least 0.9, where 1 is the maximum). In outline:
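Readout: reporter transcript induction (RT-PCR, fluorescent primer extension, capillary electrophoresis) after 24 h compound exposure of transiently transfected HepG2 cells carrying a RORg-Gal4 chimera and GAL4-UAS reporters; DMSO served as baseline, with increasing signal fitted.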

Chain of human Peroxisome Proliferator-activated Receptor delta (PPARd), PPARD (gene 5467) (Q03181 whole entry, looked up, the tested form may be a part): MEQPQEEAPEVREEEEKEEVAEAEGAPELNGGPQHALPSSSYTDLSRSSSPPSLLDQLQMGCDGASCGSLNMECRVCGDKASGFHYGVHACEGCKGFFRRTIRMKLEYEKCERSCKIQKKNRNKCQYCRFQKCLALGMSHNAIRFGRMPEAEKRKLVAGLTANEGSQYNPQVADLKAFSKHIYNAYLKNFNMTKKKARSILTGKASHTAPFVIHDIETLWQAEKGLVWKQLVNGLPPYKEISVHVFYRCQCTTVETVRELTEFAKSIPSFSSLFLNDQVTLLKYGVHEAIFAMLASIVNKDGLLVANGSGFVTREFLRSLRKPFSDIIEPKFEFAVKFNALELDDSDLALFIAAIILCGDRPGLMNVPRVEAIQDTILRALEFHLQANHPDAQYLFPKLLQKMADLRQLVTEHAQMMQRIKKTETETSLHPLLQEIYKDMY
Chain of human RAR-related Orphan Receptor gamma (RORg), RORC (gene 6097) (P51449 whole entry, looked up, the tested form may be a part): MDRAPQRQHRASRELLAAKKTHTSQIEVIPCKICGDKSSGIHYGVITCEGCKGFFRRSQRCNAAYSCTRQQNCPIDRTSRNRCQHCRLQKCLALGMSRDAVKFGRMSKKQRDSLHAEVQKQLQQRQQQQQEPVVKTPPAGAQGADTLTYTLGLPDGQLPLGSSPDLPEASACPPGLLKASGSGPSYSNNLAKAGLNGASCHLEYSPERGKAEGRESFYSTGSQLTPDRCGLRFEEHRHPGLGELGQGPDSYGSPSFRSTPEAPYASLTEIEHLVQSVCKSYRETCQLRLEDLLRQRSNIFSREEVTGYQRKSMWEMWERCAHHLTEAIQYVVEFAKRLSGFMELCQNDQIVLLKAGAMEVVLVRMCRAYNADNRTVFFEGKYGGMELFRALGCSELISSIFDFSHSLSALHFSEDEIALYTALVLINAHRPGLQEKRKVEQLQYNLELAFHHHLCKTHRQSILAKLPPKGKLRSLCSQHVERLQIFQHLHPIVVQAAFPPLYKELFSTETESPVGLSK
Chain of Peroxisome proliferator-activated receptor gamma (Homo sapiens) (P37231 whole entry, looked up, the tested form may be a part): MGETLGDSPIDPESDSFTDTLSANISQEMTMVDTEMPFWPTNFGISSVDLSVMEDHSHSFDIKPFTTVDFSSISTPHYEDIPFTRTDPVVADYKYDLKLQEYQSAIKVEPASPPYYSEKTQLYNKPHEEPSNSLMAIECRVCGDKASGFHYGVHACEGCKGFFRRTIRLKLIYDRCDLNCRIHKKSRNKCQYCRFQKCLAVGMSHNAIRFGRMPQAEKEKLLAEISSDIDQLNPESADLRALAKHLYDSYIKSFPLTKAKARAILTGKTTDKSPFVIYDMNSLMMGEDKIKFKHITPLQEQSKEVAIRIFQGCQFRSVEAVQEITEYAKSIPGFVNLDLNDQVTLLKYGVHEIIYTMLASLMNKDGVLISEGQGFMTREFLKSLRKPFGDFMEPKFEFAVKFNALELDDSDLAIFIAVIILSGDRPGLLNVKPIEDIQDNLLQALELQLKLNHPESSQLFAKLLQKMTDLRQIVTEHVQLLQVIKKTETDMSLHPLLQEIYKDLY
Chain of E-selectin (Homo sapiens) (P16581 whole entry, looked up): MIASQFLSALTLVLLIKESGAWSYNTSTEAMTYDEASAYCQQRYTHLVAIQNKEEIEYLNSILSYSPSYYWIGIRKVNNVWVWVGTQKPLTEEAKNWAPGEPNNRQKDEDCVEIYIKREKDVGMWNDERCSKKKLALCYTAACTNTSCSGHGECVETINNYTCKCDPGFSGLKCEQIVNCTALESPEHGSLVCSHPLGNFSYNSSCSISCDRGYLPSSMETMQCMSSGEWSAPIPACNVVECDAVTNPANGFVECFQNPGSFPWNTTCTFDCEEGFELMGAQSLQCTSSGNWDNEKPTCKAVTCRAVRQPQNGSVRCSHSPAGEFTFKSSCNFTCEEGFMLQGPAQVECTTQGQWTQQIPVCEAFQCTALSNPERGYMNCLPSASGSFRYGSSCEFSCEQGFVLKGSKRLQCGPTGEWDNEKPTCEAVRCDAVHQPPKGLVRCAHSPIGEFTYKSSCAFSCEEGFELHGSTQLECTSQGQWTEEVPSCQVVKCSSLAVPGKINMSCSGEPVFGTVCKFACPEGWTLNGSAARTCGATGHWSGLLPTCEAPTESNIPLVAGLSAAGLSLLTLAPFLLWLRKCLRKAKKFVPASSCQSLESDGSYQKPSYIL
Chain of human Thyroid Receptor alpha (THRa1), THRA (gene 7067) (P10827 whole entry, looked up, the tested form may be a part): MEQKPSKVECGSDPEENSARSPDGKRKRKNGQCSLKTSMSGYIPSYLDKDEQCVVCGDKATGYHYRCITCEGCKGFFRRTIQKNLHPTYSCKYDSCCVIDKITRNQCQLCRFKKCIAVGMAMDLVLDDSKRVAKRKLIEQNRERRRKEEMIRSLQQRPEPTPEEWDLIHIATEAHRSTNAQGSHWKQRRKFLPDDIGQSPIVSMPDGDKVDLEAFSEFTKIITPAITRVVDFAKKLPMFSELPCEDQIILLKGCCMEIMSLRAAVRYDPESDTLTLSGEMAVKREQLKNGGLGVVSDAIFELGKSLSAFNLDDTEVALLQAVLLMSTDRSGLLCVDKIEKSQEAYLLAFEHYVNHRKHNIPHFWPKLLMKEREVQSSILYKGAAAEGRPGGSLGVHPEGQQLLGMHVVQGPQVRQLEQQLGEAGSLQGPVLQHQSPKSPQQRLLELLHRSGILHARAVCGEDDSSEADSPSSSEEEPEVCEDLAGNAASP
Chain of human Retinoid X Receptor beta (RXRb), RXRB (gene 6257) (P28702 whole entry, looked up, the tested form may be a part): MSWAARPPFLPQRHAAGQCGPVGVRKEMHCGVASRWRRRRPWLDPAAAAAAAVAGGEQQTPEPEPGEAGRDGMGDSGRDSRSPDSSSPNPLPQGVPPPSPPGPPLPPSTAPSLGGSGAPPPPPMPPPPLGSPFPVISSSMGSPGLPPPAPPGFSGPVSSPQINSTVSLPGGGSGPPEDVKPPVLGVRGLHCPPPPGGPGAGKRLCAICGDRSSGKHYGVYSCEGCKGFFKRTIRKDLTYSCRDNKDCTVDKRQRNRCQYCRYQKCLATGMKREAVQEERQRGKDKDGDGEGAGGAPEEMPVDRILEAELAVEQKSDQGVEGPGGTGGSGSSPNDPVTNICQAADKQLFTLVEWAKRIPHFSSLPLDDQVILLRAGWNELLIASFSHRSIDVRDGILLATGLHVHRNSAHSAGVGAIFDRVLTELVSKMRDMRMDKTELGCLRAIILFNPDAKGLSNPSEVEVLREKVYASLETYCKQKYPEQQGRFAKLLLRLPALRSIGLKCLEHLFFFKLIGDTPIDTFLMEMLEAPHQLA
Chain of Retinoic acid receptor alpha (Homo sapiens) (P10276 whole entry, looked up, the tested form may be a part): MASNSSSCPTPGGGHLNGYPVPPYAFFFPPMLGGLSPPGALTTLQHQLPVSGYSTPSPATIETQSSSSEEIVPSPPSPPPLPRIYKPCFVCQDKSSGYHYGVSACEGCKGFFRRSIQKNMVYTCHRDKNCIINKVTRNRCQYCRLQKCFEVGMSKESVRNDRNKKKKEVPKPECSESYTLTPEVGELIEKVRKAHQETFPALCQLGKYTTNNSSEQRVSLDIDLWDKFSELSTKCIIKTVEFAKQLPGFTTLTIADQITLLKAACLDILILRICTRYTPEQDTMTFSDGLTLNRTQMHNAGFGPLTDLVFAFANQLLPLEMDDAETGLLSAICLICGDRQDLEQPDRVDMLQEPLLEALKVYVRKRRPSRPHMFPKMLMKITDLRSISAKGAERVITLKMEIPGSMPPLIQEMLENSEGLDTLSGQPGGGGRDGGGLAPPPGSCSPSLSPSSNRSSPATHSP
Chain of human Peroxisome Proliferator-activated Receptor alpha (PPARa), PPARA (gene 5465) (Q07869 whole entry, looked up, the tested form may be a part): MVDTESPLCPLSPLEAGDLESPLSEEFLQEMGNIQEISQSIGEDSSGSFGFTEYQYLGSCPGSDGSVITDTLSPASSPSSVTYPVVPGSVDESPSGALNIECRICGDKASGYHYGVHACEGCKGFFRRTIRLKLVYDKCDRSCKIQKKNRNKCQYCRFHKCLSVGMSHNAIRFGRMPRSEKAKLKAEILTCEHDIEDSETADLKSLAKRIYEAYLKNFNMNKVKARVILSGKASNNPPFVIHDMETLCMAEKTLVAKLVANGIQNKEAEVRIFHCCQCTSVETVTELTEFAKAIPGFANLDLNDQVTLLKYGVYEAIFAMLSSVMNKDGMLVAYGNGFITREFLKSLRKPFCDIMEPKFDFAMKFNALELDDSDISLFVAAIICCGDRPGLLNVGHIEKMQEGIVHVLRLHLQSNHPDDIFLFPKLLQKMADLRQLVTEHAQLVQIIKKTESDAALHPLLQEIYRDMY
Chain of Retinoic acid receptor RXR-alpha (Homo sapiens) (P19793 whole entry, looked up, the tested form may be a part): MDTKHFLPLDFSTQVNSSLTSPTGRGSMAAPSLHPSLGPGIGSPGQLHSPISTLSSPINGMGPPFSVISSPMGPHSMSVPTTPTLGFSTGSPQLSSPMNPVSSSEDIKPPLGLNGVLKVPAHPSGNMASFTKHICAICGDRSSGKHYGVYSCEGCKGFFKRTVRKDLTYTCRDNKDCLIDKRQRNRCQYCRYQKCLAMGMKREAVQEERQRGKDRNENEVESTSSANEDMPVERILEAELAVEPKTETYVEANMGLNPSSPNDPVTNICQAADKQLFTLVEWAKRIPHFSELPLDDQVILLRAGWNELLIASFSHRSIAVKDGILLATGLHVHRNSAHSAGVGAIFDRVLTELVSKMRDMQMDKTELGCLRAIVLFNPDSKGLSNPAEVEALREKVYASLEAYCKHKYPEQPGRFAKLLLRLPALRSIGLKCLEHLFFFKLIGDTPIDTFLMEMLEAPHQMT
Chain of human Retinoic Acid Receptor gamma (RARg), RARG (gene 5916) (P13631 whole entry, looked up, the tested form may be a part): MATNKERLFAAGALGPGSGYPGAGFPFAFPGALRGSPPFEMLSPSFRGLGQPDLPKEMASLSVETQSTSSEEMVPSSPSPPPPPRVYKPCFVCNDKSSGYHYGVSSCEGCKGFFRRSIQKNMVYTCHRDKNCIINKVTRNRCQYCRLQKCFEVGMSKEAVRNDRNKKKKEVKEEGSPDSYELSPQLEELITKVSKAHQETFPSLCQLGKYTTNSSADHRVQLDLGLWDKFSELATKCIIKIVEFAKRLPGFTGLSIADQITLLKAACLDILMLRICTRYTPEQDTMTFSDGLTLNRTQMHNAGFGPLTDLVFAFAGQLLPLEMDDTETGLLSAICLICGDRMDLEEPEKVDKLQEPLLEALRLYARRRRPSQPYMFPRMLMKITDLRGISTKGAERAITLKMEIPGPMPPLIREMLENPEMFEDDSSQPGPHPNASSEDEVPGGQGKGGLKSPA

For `NCC(F)(F)C(F)(F)C(F)(F)C(F)(F)C(F)(F)C(F)(F)C(F)(F)F`, the compound was called inactive in test [1], in test [2], in test [3], in [4], in test [5] and in [6]. Moreover, the call in test [7], in test [8], in test [9], in test [10], in test [11] and in test [12] was inactive. Besides, the outcome in test [13], in test [14], in [15], in [16], in test [17] and in test [18] was inactive.

With `OC1CCC(C2CCCCC2)CC1` (centres undefined), the call in [1], in test [2], in [3], in test [19], in test [5] and in test [6] was inactive. Moreover, the compound was classed as inactive in test [9], in test [10], in test [11], in test [12], in test [13] and in [14]. Besides, the result in [15], in test [16], in test [17] and in test [18] was inactive.

`CC(C)CCCCCCOC(=O)CCCCC(=O)OCCCCCCC(C)C`: the compound was classed as inactive in test [1], in test [2], in [3], in test [4], in test [5] and in [6]. In addition, the compound was called inactive in test [8], in test [11], in test [12], in test [13], in test [14] and in test [15]. Further, the outcome in [16], in test [17] and in test [18] was inactive. Also, the AC50 in [10] was 52.9 µM (active).

Regarding `CCCCCCCCCCCCc1ccccc1S(=O)(=O)O`, the call in test [1], in test [3], in [19], in test [4], in test [6] and in test [8] was inactive. Further, the outcome in test [20], in test [9], in test [12], in test [14], in test [15] and in test [16] was inactive. Besides, the outcome in test [17] and in test [18] was inactive. Besides, the AC50 in test [5] was 32.3 µM (active); in [7], 3.52 µM (active); in test [10] it was 9.1 µM (active); in [13] it was 14.3 µM (active).

Turning to `CCCCC(CC)COC(=O)CCCCC(=O)OCc1ccccc1` (centres undefined), the compound was classed as inactive in test [1], in test [2], in test [3], in test [5], in test [6] and in test [8]. In addition, the compound was called inactive in [20], in test [11], in test [12], in test [13], in [14] and in test [15]. Further, the result in [16], in test [17] and in [18] was inactive. The half-maximal activity concentration (AC50) in test [7] was 17.8 µM (active); in [10] it was 80.6 µM (active).

On to `O=C(O)Cc1cc(I)c(Oc2cc(I)c(O)c(I)c2)c(I)c1`, for which the AC50 is 67 µM (active) in test [1]; 21.3 µM (active) in [5]; 481 nM (active) and 460 nM (active) in [6]; 10.3 µM (active) in test [9]; 2.55 µM (active) and 17.6 µM (active) in test [10]; 7.41 nM (active) and 21.4 nM (active) in test [11]. Moreover, the AC50 was 8.95 µM (active) in [13]; 25.4 µM (active) in [14]; 19.9 µM (active) in [15]; 26.2 µM (active) in test [16]; 22.4 µM (active) in test [17]. Further, the call in [1], in [2], in test [3], in test [4], in test [8] and in test [20] was inactive. The call in test [9], in test [12] and in test [18] was inactive.

With `O=C1OC2(c3ccccc31)c1cc(Br)c(O)c(Br)c1Oc1c2cc(Br)c(O)c1Br`, the call in test [1], in test [2], in test [4], in test [6], in test [8] and in [20] was inactive. The compound was classed as inactive in test [10] and in [11]. In test [6], the AC50 was 51.8 µM (active).
